# Measurements from the supplement of paper PMC9262897, “Low-cost anti-mycobacterial drug discovery using engineered E. coli” (Nature Communications, 2022).
# Structures can show the parent of a compound that is named as a salt. ± gives the standard deviation of the averaged measurements.
# Assays:
# Assay in all cases: growth (OD600 after 10 h); higher = more growth (less inhibition)
# [1] = tested on: E. coli TESEC Alr+ wild-type control; settings: compound 0.1 mM; raw OD600 reference: median of DMSO wells 0.241, cell-free background 0.041
# Experimental: (§1)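 TESEC Mtb Alr E. coli, or the Alr+ wild-type control, in 384-well plates with Prestwick library compounds at 0.1 mM and 1% DMSO, across arabinose induction levels of 1E3 to 1E7 nM. Growth is read as OD600 after 10 h at 37 °C in triplicate biological replicates.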
# E. coli TESEC Mtb Alr [2] = settings: compound 0.1 mM
# Experimental: as §1
# E. coli TESEC Mtb Asd = settings: compound 0.1 mM
# Experimental: (§2)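 TESEC E. coli strains in which the native enzyme is deleted and replaced by arabinose-inducible Mtb Asd, DapB, CysH or TrpD, each grown in its selective medium. Strains were screened against the Prestwick library at 0.1 mM and 1% DMSO in 384-well format at low and high arabinose induction. Growth is read as OD600 after 10 h in triplicate.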
# E. coli TESEC Mtb DapB = settings: compound 0.1 mM
# Experimental: as §2
# [3] = tested on: E. coli TESEC Alr+ wild-type control; settings: compound 0.1 mM; raw OD600 reference: median of DMSO wells 0.49, cell-free background 0.052
# Experimental: (§3)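 TESEC Mtb Alr E. coli (ΔaraC ΔtolC ΔentC Δalr ΔdadX, arabinose-inducible Mtb Alr) or the Alr+ wild-type control strain, grown in defined M9-fructose medium without D-alanine in 96-well plates with Prestwick library compounds at 0.1 mM and 1% DMSO. Low Alr induction is 0.1 µM arabinose and high induction is 10 mM arabinose.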
# E. coli TESEC Mtb Alr [4] = settings: compound 0.1 mM; remark: listed apart in the source
# Experimental: as §3
# [5] = arabinose 1000 nM, raw OD600 reference: median of DMSO wells 0.294, cell-free background 0.041
# [6] = arabinose 10000 nM, raw OD600 reference: median of DMSO wells 0.264, cell-free background 0.041
# [7] = arabinose 100000 nM, raw OD600 reference: median of DMSO wells 0.201, cell-free background 0.041
# [8] = arabinose 1000000 nM, raw OD600 reference: median of DMSO wells 0.193, cell-free background 0.041
# [9] = arabinose 10000000 nM, raw OD600 reference: median of DMSO wells 0.146, cell-free background 0.041
# [10] = arabinose induction (level): High, raw OD600 reference: median of DMSO wells 0.331, cell-free background 0.041
# [11] = arabinose induction (level): Low, raw OD600 reference: median of DMSO wells 0.417, cell-free background 0.041
# [12] = arabinose induction (level): High, raw OD600 reference: median of DMSO wells […], cell-free background 0.041
# [13] = arabinose induction (level): Low, raw OD600 reference: median of DMSO wells 0.227, cell-free background 0.041
# [14] = arabinose 100 nM, raw OD600 reference: median of DMSO wells 0.413, cell-free background 0.052
# [15] = arabinose 10000000 nM, raw OD600 reference: median of DMSO wells […], cell-free background 0.052
SMILES,growth [1],growth (E. coli TESEC Mtb Alr [2]; [5]),growth (E. coli TESEC Mtb Alr [2]; [6]),growth (E. coli TESEC Mtb Alr [2]; [7]),growth (E. coli TESEC Mtb Alr [2]; [8]),growth (E. coli TESEC Mtb Alr [2]; [9]),growth (E. coli TESEC Mtb Asd; [10]),growth (E. coli TESEC Mtb Asd; [11]),growth (E. coli TESEC Mtb DapB; [12]),growth (E. coli TESEC Mtb DapB; [13]),growth [3],growth (E. coli TESEC Mtb Alr [4]; [14]),growth (E. coli TESEC Mtb Alr [4]; [15])
CCC(Cc1c(I)cc(I)c(N)c1I)C(=O)O (stereo unspecified) [Iopanoic acid],0.0835 ± 0.0044,0.0987 ± 0.0055,0.0635 ± 0.0046,0.097 ± 0.003,0.0566 ± 0.001,0.0777 ± 0.0027,0.114 ± 0.0023,0.0943 ± 0.0055,0.148 ± 0.005,0.177 ± 0.005,0.263 ± 0.0034,0.339 ± 0.018,0.0809 ± 0.0061
Cc1c(NC(C)C)c(=O)n(-c2ccccc2)n1C [Isopyrin hydrochloride],0.2426 ± 0.0023,0.304 ± 0.017,0.265 ± 0.004,0.229 ± 0.0067,0.211 ± 0.0094,0.141 ± 0.0042,0.29 ± 0.04,0.429 ± 0.036,0.218 ± 0.019,0.268 ± 0.032,0.44 ± 0.036,0.393 ± 0.0061,0.351 ± 0.016
O=C(O)CCNC(=O)c1ccc(/N=N/c2ccc(O)c(C(=O)O)c2)cc1 [Balsalazide Sodium],0.276 ± 0.0079,0.318 ± 0.0085,0.2664 ± 0.0024,0.213 ± 0.0045,0.206 ± 0.0036,0.138 ± 0.0021,0.252 ± 0.008,0.434 ± 0.012,0.232 ± 0.0039,0.241 ± 0.014,0.465 ± 0.057,0.394 ± 0.035,0.378 ± 0.014
O=C(Nc1cccc2c(=O)cc(-c3nnn[nH]3)oc12)c1ccc(OCCCCc2ccccc2)cc1 [Pranlukast],0.23 ± 0.0033,0.238 ± 0.0077,0.196 ± 0.0094,0.227 ± 0.0058,0.144 ± 0.0097,0.178 ± 0.0095,0.236 ± 0.0051,0.238 ± 0.014,0.158 ± 0.014,0.195 ± 0.015,0.46 ± 0.0055,0.424 ± 0.0063,0.308 ± 0.013
O=C(OCC(O)CO)c1ccccc1Nc1ccnc2cc(Cl)ccc12 (stereo unspecified) [Glafenine hydrochloride],0.116 ± 0.0048,0.146 ± 0.006,0.164 ± 0.017,0.187 ± 0.026,0.102 ± 0.0023,0.144 ± 0.0045,0.253 ± 0.04,0.17 ± 0.021,0.196 ± 0.0089,0.276 ± 0.059,0.374 ± 0.0054,0.384 ± 0.022,0.149 ± 0.02
C#C[C@]1(O)CC[C@H]2[C@@H]3CCC4=CC(=O)CC[C@@H]4[C@H]3CC[C@@]21CC [Norgestrel-(-)-D],0.225 ± 0.017,0.271 ± 0.0042,0.2581 ± 0.0012,0.193 ± 0.014,0.179 ± 0.0092,0.145 ± 0.007,0.374 ± 0.051,0.429 ± 0.018,0.191 ± 0.0085,0.234 ± 0.04,0.517 ± 0.04,0.413 ± 0.018,0.331 ± 0.039
O=c1[nH]c(=O)n(C2CCCO2)cc1F (stereo unspecified) [Tegafur],0.2441 ± 0.0016,0.284 ± 0.0093,0.2613 ± 0.001,0.208 ± 0.0031,0.224 ± 0.013,0.135 ± 0.0053,0.366 ± 0.03,0.359 ± 0.091,0.2018 ± 0.0016,0.23 ± 0.032,0.586 ± 0.12,0.407 ± 0.011,0.346 ± 0.011
Cc1cc(=O)oc2cc(O)ccc12 [Hymecromone],0.227 ± 0.0065,0.286 ± 0.024,0.25 ± 0.0054,0.177 ± 0.012,0.182 ± 0.0058,0.148 ± 0.0076,0.317 ± 0.033,0.411 ± 0.013,0.198 ± 0.0059,0.208 ± 0.032,0.631 ± 0.01,0.406 ± 0.017,0.355 ± 0.0061
C[C@H]1NC(=O)NC1=O [Methylhydantoin-5-(D)],0.257 ± 0.0085,0.323 ± 0.014,0.268 ± 0.005,0.2 ± 0.019,0.186 ± 0.0032,0.156 ± 0.0032,0.46 ± 0.085,0.467 ± 0.0073,0.202 ± 0.012,0.244 ± 0.012,0.607 ± 0.018,0.405 ± 0.015,0.321 ± 0.015
O=C(NC(Cc1cc(=O)[nH]c2ccccc12)C(=O)O)c1ccc(Cl)cc1 (stereo unspecified) [Rebamipide],0.26 ± 0.0077,0.314 ± 0.015,0.259 ± 0.0053,0.211 ± 0.01,0.196 ± 0.0026,0.146 ± 0.0044,0.312 ± 0.035,0.435 ± 0.058,0.221 ± 0.0038,0.244 ± 0.011,0.484 ± 0.068,0.409 ± 0.012,0.368 ± 0.014
CC=CC(=O)N(CC)c1ccccc1C [Crotamiton],0.242 ± 0.01,0.329 ± 0.028,0.269 ± 0.014,0.236 ± 0.014,0.181 ± 0.0031,0.158 ± 0.017,0.473 ± 0.015,0.467 ± 0.02,0.236 ± 0.053,0.235 ± 0.03,0.489 ± 0.022,0.4 ± 0.02,0.32 ± 0.0055
CO[C@@]1(NC(=O)Cc2cccs2)C(=O)N2C(C(=O)O)=C(COC(N)=O)CS[C@@H]21 [Cefoxitin sodium salt],0.0397 ± 0.00092,0.0385 ± 0.0017,0.0398 ± 0.0004,0.0383 ± 0.0013,0.03983 ± 0.00029,0.0389 ± 0.00036,0.0597 ± 0.0059,0.0593 ± 0.014,0.0512 ± 0.0019,0.0492 ± 0.0059,0.0458 ± 0.00061,0.0456 ± 0.00026,0.052 ± 0.0013
COCCCOc1ccnc(C[S+]([O-])c2nc3ccccc3[nH]2)c1C (stereo unspecified) [Rabeprazole Sodium salt],0.186 ± 0.0019,0.213 ± 0.023,0.262 ± 0.011,0.135 ± 0.0037,0.0782 ± 0.0026,0.1339 ± 0.0007,0.423 ± 0.028,0.371 ± 0.01,0.176 ± 0.021,0.207 ± 0.0085,0.375 ± 0.0068,0.357 ± 0.011,0.152 ± 0.035
O=C(O)Cc1ccccc1Nc1c(Cl)cccc1Cl [Diclofenac sodium],0.1279 ± 0.00065,0.137 ± 0.0017,0.132 ± 0.0064,0.149 ± 0.006,0.103 ± 0.004,0.131 ± 0.0017,0.172 ± 0.014,0.179 ± 0.01,0.166 ± 0.0086,0.172 ± 0.014,0.436 ± 0.0056,0.329 ± 0.037,0.214 ± 0.015
Clc1ccc(CO/N=C(\Cn2ccnc2)c2ccc(Cl)cc2Cl)c(Cl)c1 [Oxiconazole Nitrate],0.0527 ± 0.0022,0.0489 ± 0.0051,0.0625 ± 0.0013,0.0581 ± 0.003,0.0621 ± 0.0011,0.0621 ± 0.0089,0.0621 ± 0.001,0.0577 ± 0.0051,0.0621 ± 0.0016,0.0618 ± 0.0051,0.0828 ± 0.0028,0.095 ± 0.058,0.0891 ± 0.0035
CCN(CC)C(=O)Nc1ccc(OCC(O)CNC(C)(C)C)c(C(C)=O)c1 (stereo unspecified) [Celiprolol HCl],0.215 ± 0.0023,0.292 ± 0.0042,0.247 ± 0.0042,0.221 ± 0.028,0.171 ± 0.0053,0.135 ± 0.0071,0.245 ± 0.048,0.341 ± 0.089,0.192 ± 0.009,0.264 ± 0.058,0.455 ± 0.027,0.421 ± 0.0097,0.356 ± 0.014
CCCCCNC(=N)N/N=C/c1c[nH]c2ccc(OC)cc12 [Tegaserod maleate],0.0464 ± 0.0039,0.047 ± 0.0021,0.0443 ± 0.00086,0.0455 ± 0.0016,0.0451 ± 0.0011,0.0474 ± 0.0038,0.0504 ± 0.0014,0.0483 ± 0.0011,0.0474 ± 0.0015,0.0486 ± 0.0013,0.0476 ± 0.00066,0.0508 ± 0.00065,0.0554 ± 0.00072
